From PubChem BioAssay AID1345085 (National Center for Advancing Translational Sciences (NCATS), 2018)
Records with an inconclusive call do not appear. Active and inactive are the calls of the source. Calls follow the shape of the dose curve; as a rule, active = well fitted cell-killing curve with a large enough effect; inconclusive = small, poorly fitted or top-dose-only effect, or effect the other way; inactive = no such curve, though single readings can be large or run the other way.

tested on: SKOV3; assay: Confirmatory qHTS for gynecologic anti-cancer compounds from libraries of approved drugs and bioactive compounds; details: gynecologic cancer cell panel viability, ATPlite luminescence, 48 h; series mostly up to 57.6 µM; also: nearly all actives have a fitted effect of over 55% in size
Method in brief: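 1,000 cells/well; 16 h pre-incubation 37 C, 5% CO2; pin-transferred cpd in DMSO, 11 conc (1:3), 57.5 uM–0.977 nM; 48 h; ATPlite, 15 min RT; luminescence → IC50.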

SMILES	outcome
O=C(O)Cc1ccccc1	inactive
C[C@]12CC[C@H]3[C@@H](CCC4=CC(=O)CC[C@@H]43)[C@@H]1CC[C@@H]2OC(=O)CCc1ccccc1	inactive
CCOc1ccccc1-n1c(C(C)N2CCN(C(=O)COc3ccc(Cl)cc3)CC2)nc2ccccc2c1=O (stereo not given)	inactive
C=C(C)[C@H]1Cc2c(ccc3c2O[C@@H]2COc4cc(OC)c(OC)cc4[C@@H]2C3=O)O1	inactive
CCC(=O)O[C@H]1CC[C@H]2[C@@H]3CCC4=CC(=O)CC[C@]4(C)[C@H]3CC[C@]12C	inactive
